# In all, about 48,000 compounds went through this assay and about 13,000 (27%) showed an effect of 50% or more. This is one part of the list.
# System: Wolbachia pipientis
# Assay: Anti-Wolbachia Cell-Based Screen
# Format: functional
# Parameters: scale not given: in the data most compounds retested in dose-response had high values
# Details: 5 µM
row,Compound,Percent Effect [%]
1,Cc1c(C(=O)O)nnn1Cc1cccc(C(F)(F)F)c1,6.81
2,CS(=O)(=O)N1CCN(CC2CC2)c2ncccc2C1,6.456
3,CC(Cn1cncn1)NCc1csc2c1CCCC2 (stereo not given),-14.34
4,Cc1ncsc1CN1C[C@@H]2CCCO[C@@H]2[C@H](Nc2ccccn2)C1.O=C(O)C(F)(F)F.O=C(O)C(F)(F)F,103.9
5,CCN1C[C@H]2[C@@H](C1)N(c1ncc(F)cn1)CC[C@H]2OC.O=C(O)C(F)(F)F.O=C(O)C(F)(F)F,2.548
6,CC(C)OCCNC1(c2ccc(F)cc2)CCOCC1,3.648
7,CN(C)C(=O)C1CCC2(CCNCC2)C1.O=C(O)C(F)(F)F (stereo not given),-33.97
8,Cc1ccc2c(c1)C(NC1CC1)CC21CCNCC1.Cl (stereo not given),121
9,Cn1cc(CN2C[C@@H]3OCCN(c4ncccn4)[C@@H]3C2)cn1.O=C(O)C(F)(F)F.O=C(O)C(F)(F)F,9.697
10,Cc1cc(N2CCN3CCCCC3C2)n2nc(C)c(C)c2n1 (stereo not given),11.68
11,FC(F)(F)c1cc(-c2cccs2)nc(N2CCN3CCCC3C2)n1 (stereo not given),58.5
12,O=C(N[C@H]1CN2CCC1CC2)c1cc(Cn2cnc3ccccc32)[nH]n1,-21.06
13,Cc1ccc2c(c1)C1(CCNCC1)CC2NC(C)C.Cl.Cl (stereo not given),-0.3898
14,COc1cccc(OCC(=O)N2CCCSCC2CN2CCOCC2)c1 (stereo not given),8.311
15,CC(C)CN1CCC2(CC(C(=O)NCc3cccnc3)=NO2)C1 (stereo not given),-7.517
16,Cc1nc(CC(=O)N2CCN(CCOc3ccccc3)CC2)cs1,-7.543
17,CC(C)=CCN1C[C@H]2CC[C@@H]1CN(C(=O)Cc1c(C)nc(C)[nH]c1=O)C2,-7.395
18,CN(C)[C@@H]1CN(C(=O)Cc2ccsc2)[C@@H]2CCCO[C@H]12.O=C(O)C(F)(F)F,105.5
19,Cc1ccc(N2CC[C@@H]3CN(Cc4c[nH]cn4)C[C@@H]3C2)nn1,-8.039
20,Cc1nc(C2CCN(C(C)C)CC2)sc1Br,83.07
21,CCN1CCC2(COCc3c(C)nc(N(C)C)nc32)C1 (stereo not given),108.4
22,Cc1noc(C)c1CN1C[C@@H]2CCCO[C@@H]2[C@H](NS(C)(=O)=O)C1.O=C(O)C(F)(F)F,-5.766
23,O=C(O)C(F)(F)F.O=C(O)C(F)(F)F.c1ccc(OC[C@]23COC[C@H]2CN(Cc2ccoc2)C3)nc1,-16.38
24,CCN1CCC2(COCc3cnc(NCC4CC4)nc32)C1.O=C(O)C(F)(F)F (stereo not given),-6.306
25,O=C(O)C(F)(F)F.c1cnc(N2C[C@H]3CCN(Cc4ccncc4)C[C@H]3C2)nc1,87.9

row,Compound,Percent Effect [%]
1,CO[C@H]1CCN(c2ncc(F)cn2)[C@@H]2CN(Cc3ccco3)C[C@H]12.O=C(O)C(F)(F)F.O=C(O)C(F)(F)F,23.38
2,NC(=O)CC1CC2(CCNCC2)c2cc(F)ccc21.O=C(O)C(F)(F)F (stereo not given),111.2
3,OC[C@@H]1CN2CCN(c3ccccn3)C[C@@H]2[C@H]1c1ccccc1,91.03
4,Cc1cccc(-c2ncc(CNC(C)Cc3ncccc3C)cn2)c1 (stereo not given),-7.429
5,Cn1cc(CN2C[C@H]3CCC[C@@H](CNc4ncccn4)[C@H]3C2)cn1.O=C(O)C(F)(F)F,111.9
6,Cl.FC(F)CNc1cnc(C2CCNCC2)cn1,73.95
7,c1ccc(CO[C@@H]2CN(Cc3ccoc3)[C@@H]3COC[C@@H]32)nc1,117.8
8,O=C(O)C(F)(F)F.O=C(O)C(F)(F)F.O=C(O)C(F)(F)F.c1ccc(CN2CCO[C@H]3[C@H](OCCN4CCCC4)CC[C@@H]32)nc1,-22.42
9,CC(Cc1c(F)cccc1F)NC(=O)NCc1ncnn1C (stereo not given),1.27
10,Cc1nc(CN2C[C@@H]3CN(C(=O)Cc4ccccn4)C[C@@H]3C2)cs1.O=C(O)C(F)(F)F.O=C(O)C(F)(F)F,107.4
11,O=C1N(Cc2cccnc2)C[C@H]2CN(C3CCOCC3)CCN12,-6.635
12,O=C(O)C(F)(F)F.O=C(O)C(F)(F)F.c1ccc(CO[C@H]2CO[C@@]3(CCN(Cc4ccoc4)C3)C2)nc1,-0.8411
13,O=C(O)C(F)(F)F.c1cnc(NC[C@@H]2CCC[C@@H]3CN(Cc4cc[nH]n4)C[C@@H]32)nc1,-8.539
14,Fc1cccc(O[C@@H]2C[C@H]3CN(Cc4ccncc4)CCN3C2)c1.O=C(O)C(F)(F)F.O=C(O)C(F)(F)F.O=C(O)C(F)(F)F,-7.787
15,O=C(Cc1ccc(-n2cccn2)cc1)N1CCN2CCCCC2C1 (stereo not given),0.2002
16,CC(=O)N1CCN(Cc2ccncc2)CC2(CC(=O)N(C)C2)C1.O=C(O)C(F)(F)F.O=C(O)C(F)(F)F (stereo not given),112.8
17,O=C(NCC1CC1)[C@H]1C[C@@H]2[C@@H](C1)OCCN2Cc1cccnc1.O=C(O)C(F)(F)F.O=C(O)C(F)(F)F,13.71
18,CO[C@H]1COCCN(Cc2c[nH]c3ccccc23)C1,-3.317
19,O=S1(=O)CCC(n2cc(C3=CCN(CCN4CCCCC4)CC3)cn2)C1 (stereo not given),5.738
20,c1cc(NC2CC3(CCN(Cc4cc[nH]n4)C3)C2)ncn1 (stereo not given),-10.13
21,O=C(C1CC1)N1CCN2C[C@H](c3ccccc3)[C@@H](CO)[C@H]2C1,105.4
22,O=C(O)C(F)(F)F.O=C(O)C(F)(F)F.c1ccc(CN2C[C@H]3CCC[C@@]3(COCC3CCOCC3)C2)nc1,5.827
23,c1ccc(CN2C[C@@H]3OCCN(c4cccnc4)[C@@H]3C2)nc1,-16.65
24,O=C(O)C(F)(F)F.c1cnc(N2CCC3(CCN(CC4CCOC4)C3)CC2)nc1 (stereo not given),-13.35
25,Cc1cccnc1CCNC(=O)[C@@]12CNC[C@@H]1CN(S(C)(=O)=O)C2,-16.39

row,Compound,Percent Effect [%]
1,O=C(C1CCCCC1)N1C[C@@H]2CCNC[C@@H]21,-27.82
2,O=C(O)C(F)(F)F.c1cncc(N2CCO[C@H]3CN(CC4CCOC4)C[C@H]32)c1 (stereo not given in full),94.42
3,Cc1ccc(N2C[C@H]3CCN(Cc4ccncc4)C[C@H]3C2)nn1.O=C(O)C(F)(F)F,106.9
4,Cl.Cl.Fc1ccc2c(c1)C1(CCNCC1)CC2NC1CC1 (stereo not given),108.3
5,Cc1oncc1C(=O)N1CC[C@H]2[C@H](C[C@@H](CN3CCCC3)N2C)C1.O=C(O)C(F)(F)F.O=C(O)C(F)(F)F,90.36
6,OC[C@@H]1[C@@H](c2ccccc2)CN2CCN(c3ccccn3)C[C@H]12,121.4
7,CN1CCN(S(=O)(=O)c2cccc(F)c2)Cc2cccnc21.O=C(O)C(F)(F)F,100.3
8,CCCN1CCC2(Cc3ccccc3NC2=O)C1 (stereo not given),-12.05
9,NCC1(c2cccc(C(F)(F)F)c2)CCCCC1,-7.297
10,CC(C)N(C)Cc1cncc2c1CCN(CC(=O)N(C)C)C2.Cl.Cl.Cl,105.8
11,COCCCN1CCCC12CCN(Cc1cccnc1OC)CC2.O=C(O)C(F)(F)F.O=C(O)C(F)(F)F,-1.56
12,Cc1ccc2c(n1)N(CC1CC1)CCN(S(=O)(=O)C1CC1)C2.O=C(O)C(F)(F)F,2.676
13,COc1ncccc1CN1CC[C@H]2[C@H]1CCN2CCN(C)C.O=C(O)C(F)(F)F.O=C(O)C(F)(F)F.O=C(O)C(F)(F)F.O=C(O)C(F)(F)F,-2.708
14,CCN1CCCC12CCN(Cc1cccnc1OC)CC2.O=C(O)C(F)(F)F.O=C(O)C(F)(F)F,9.255
15,O=C(O)C(F)(F)F.c1ccc(NC[C@@H]2CCC[C@@H]3CN(Cc4nccs4)C[C@@H]32)nc1,-15.69
16,COc1ccc(C2SCC(=O)Nc3ccsc32)cc1OC (stereo not given),-3.857
17,CC[C@H]1CN2CC[C@H]1C[C@@H]2CNC(=O)Nc1ccccc1,-4.877
18,Cl.O=C(Nc1ccccc1)C1=NOC2(CCNCC2)C1,-4.719
19,CN1CCN(C(=O)Cc2ccc(S(=O)(=O)C(F)F)cc2)CC1,3.1
20,Cc1cc(CN2C[C@@H]3COC[C@]3(CNC(=O)c3ccco3)C2)no1.O=C(O)C(F)(F)F,-9.998
21,O=C(Cc1ccsc1)N1C[C@@H]2OCCN(CC3CC3)[C@@H]2C1.O=C(O)C(F)(F)F,-8.837
22,N#Cc1cccc(C(=O)NS(=O)(=O)c2ccc(C#N)c(Cl)c2)c1,-1.961
23,O=C(O)C(F)(F)F.O=C(O)C(F)(F)F.O=C1CC2(CCN(Cc3ccccn3)C2)CN1c1cccnc1 (stereo not given),1.703
24,CC(Cn1cncn1)NCCN1CCc2ccccc21 (stereo not given),1.288
25,Cc1cccc(CN2C[C@@H](NC(=O)C3CC3)[C@H]3OCCC[C@H]32)n1.O=C(O)C(F)(F)F.O=C(O)C(F)(F)F,-26.04
